The text below walks through data of PubChem BioAssay (NCATS).

SMILES strings stand for the structures. Inconclusive results are not listed. Activity calls are given as the source filed them. Unless noted, the call rests on the fitted dose curve; in most records, active means well fitted curve in the direction sought with a large enough effect; inconclusive means small, poorly fitted or top-dose-only effect, or another doubt; inactive means no such curve, though single readings can be large; an effect the other way counts as inactive or inconclusive.

In experiment [1] the target is D(1A) dopamine receptor (Homo sapiens) (UniProt P21728). The experiment is described as follows: HTS Assay for Allosteric Agonists of the Human D1 Dopamine Receptor: Primary Screen for Potentiators (AID 488982). Further: potency means the concentration at half of the fitted maximal effect. Put shortly:
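Calcium flux in an inducible, force-coupled HEK293 Trex D1 line (overnight at 30 C): agonist mode is the 180 s kinetic read after compound; potentiator mode is the following 180 s read after dopamine at EC20.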

Experiment [2] has the same target. Nature of the experiment: HTS Assay for Allosteric Agonists of the Human D1 Dopamine Receptor: Primary Screen for Antagonists (AID 488983).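 Further: calcium flux response to an EC80 dopamine challenge measured with no-wash dye; nearly all actives have a fitted effect of over 65% in size.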 Further: potency means the concentration at half of the fitted maximal effect. Put shortly:
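Calcium flux readout, no-wash dye, inducible HEK293 T-REx D1 line (force-coupled). Compound added after 10 s baseline, 180 s kinetic read; then dopamine at EC80, further 180 s read.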

Experiment [3] is described as follows: Validation screen for small molecules that induce genotoxicity in human embryonic kidney (HEK293T) cells expressing luciferase-tagged ELG1 (AID 493106). Further: potency means the concentration at half of the fitted maximal effect. An outline of the steps: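 qHTS format; 2,000 HEK293T ELG1-luc cells/well; 23 nL compound via pin tool; 16 hr, 37 °C/5% CO2; ONE-Glo, 30 min RT; luminescence read.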
Experiment [4] concerns the target Thyrotropin-releasing hormone receptor (Homo sapiens) (UniProt P34981). Nature of the experiment: qHTS for Small Molecule Agonists and Allosteric Enhancers of Human TRH Receptor: Validation Screen for Agonists (AID 493127;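 active means calcium activation more than 3 SD above the typical response in the agonist read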;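 further: intracellular calcium rise by fluo-8 fluorescence before TRH EC20 addition; 0% is about no effect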). Particulars: TRH receptor agonist cell assay; at 2 µM; stronger effect = higher value. An outline of the steps: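 Read-out: intracellular calcium release measured kinetically by FDSS (fluo-8, ex 480/em 530 nm), 1 reading/s after a 10-cycle baseline. TRHR cells, 2000/well, cultured 18 h at 33.5C, dye-loaded at room temp. Compound-evoked positive calcium signal flags agonists.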

Experiment [5] is described as follows: Nrf2 qHTS screen for inhibitors: Validation (AID 493153; active means well fitted inhibition curve with a large enough effect in the main read-out, with a control signal flat, not every such curve was filed as active). The note with it: Potency: luciferase luminescence; viability change: measured here: cytotoxicity max response. Put shortly:
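Concentration-response test in A549 ARE_Fluc reporter cells (5% FBS OPTI-MEM), compound exposure 18-24 h at 37°C, 5% CO2. Cell viability measured first by CellTiter-Fluor fluorescence; ARE-driven luciferase luminescence then measured as Nrf2 activity.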
On the technique in general: In qHTS, concentration-response curves come from the screen itself.

A short description of experiment [6]: qHTS for Inhibitors of Cell Surface uPA Generation: Validation Assay (AID 493164).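 Further: RAW 264.7 macrophage cells exposed to compound for 18 h; 0% is about no effect.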 An outline of the steps: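 Compounds are titrated over seven points (2.45 nM–38.3 uM final) onto pre-plated RAW 264.7 cells and incubated for 18 h. Retained intracellular ATP, measured with ATP-Lite, indicates blocked lethal factor entry.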
For experiment [7], the target named is Galactokinase (Homo sapiens) (UniProt P51570). Nature of the experiment: qHTS Validation Assay for Inhibitors of Human Galactokinase (GALK) (AID 493189). Further: 0% is about no effect. Put shortly: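 Compounds were pin-transferred into ATP buffer, then GALK-galactose mix was added (final 5 nM enzyme, 100 uM galactose, 35 uM ATP). After 1 h at room temperature, remaining ATP was measured luminescently.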
Sequence of Galactokinase (Homo sapiens) (P51570 whole entry, looked up): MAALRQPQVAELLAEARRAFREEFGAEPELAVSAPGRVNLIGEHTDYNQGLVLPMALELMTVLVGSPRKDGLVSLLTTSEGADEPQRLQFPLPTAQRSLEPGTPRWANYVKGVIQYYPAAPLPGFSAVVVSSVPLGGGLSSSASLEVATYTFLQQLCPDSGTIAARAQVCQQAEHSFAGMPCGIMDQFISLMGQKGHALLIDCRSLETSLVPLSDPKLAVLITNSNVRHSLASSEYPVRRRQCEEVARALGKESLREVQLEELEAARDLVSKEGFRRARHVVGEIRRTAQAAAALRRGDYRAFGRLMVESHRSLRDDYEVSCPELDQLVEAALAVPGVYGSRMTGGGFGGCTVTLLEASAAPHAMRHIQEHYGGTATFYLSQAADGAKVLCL

Experiment [8] addresses ATPase family AAA domain-containing protein 5 (Homo sapiens) (UniProt Q96QE3). Nature of the experiment: Validation screen for small molecules that inhibit ELG1-dependent DNA repair in human embryonic kidney (HEK293T) cells expressing luciferase-tagged ELG1 (AID 493107).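 Further: cells co-treated with the DNA-damaging agent 5-fluorouridine alongside compound; series mostly up to about 46 µM; on the % scale 0 is the no-effect control and ±100 the full control effect; inhibitors lower the ELG1-luciferase luminescence signal; nearly all actives have a fitted effect of over 70% in size.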 Put shortly:
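ELG1-luciferase HEK293T reporter; 5-fluorouridine + compound/DMSO, 16 hr, 37 °C, 5% CO2; ONE-Glo 30 min RT; luminescence read, qHTS format.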

Experiment [9] has as its target ATP-dependent 6-phosphofructokinase (Trypanosoma brucei brucei) (UniProt O15648). Nature of the experiment: qHTS Assay to Find Inhibitors of T. brucei phosphofructokinase: hit validation (AID 492961).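 Further: luminescence reports ADP formed as PFK phosphorylates fructose-6-phosphate with ATP; series mostly up to about 51 µM; on the % scale 0 is the no-effect control and ±100 the full control effect.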 Put shortly:
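Measures ADP output of PFK (1.25 nM) at 0.1 mM ATP, 0.5 mM F6P, pH 8.0 TEA buffer with 5 mM MgCl2. No-enzyme wells define full inhibition; uninhibited enzyme wells define zero.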

Sequence of Thyrotropin-releasing hormone receptor (Homo sapiens) (P34981 whole entry, looked up): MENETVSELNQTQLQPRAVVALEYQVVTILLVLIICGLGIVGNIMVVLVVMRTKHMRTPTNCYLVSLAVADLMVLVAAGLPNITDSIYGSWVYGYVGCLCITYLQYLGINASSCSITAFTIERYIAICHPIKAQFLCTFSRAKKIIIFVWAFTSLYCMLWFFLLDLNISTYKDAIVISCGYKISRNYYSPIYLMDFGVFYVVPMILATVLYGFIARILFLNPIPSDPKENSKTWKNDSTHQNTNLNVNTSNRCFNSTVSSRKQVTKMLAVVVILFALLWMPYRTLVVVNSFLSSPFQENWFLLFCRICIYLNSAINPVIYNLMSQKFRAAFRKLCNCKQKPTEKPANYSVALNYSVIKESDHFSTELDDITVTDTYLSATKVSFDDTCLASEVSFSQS
Sequence of D(1A) dopamine receptor (Homo sapiens) (P21728 whole entry, looked up): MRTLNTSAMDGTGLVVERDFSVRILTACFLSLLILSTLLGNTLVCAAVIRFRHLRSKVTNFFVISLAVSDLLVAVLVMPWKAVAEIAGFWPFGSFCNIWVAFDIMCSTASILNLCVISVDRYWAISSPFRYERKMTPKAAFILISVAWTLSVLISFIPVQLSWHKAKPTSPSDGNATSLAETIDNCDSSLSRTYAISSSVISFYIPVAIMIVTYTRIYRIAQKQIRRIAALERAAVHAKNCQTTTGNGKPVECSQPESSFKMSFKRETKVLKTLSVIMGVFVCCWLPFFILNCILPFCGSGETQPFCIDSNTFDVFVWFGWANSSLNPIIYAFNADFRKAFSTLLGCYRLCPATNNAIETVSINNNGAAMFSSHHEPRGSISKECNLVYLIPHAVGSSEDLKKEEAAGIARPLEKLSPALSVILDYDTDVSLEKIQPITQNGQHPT
Sequence of ATPase family AAA domain-containing protein 5 (Homo sapiens) (Q96QE3 whole entry, looked up, the tested form may be a part): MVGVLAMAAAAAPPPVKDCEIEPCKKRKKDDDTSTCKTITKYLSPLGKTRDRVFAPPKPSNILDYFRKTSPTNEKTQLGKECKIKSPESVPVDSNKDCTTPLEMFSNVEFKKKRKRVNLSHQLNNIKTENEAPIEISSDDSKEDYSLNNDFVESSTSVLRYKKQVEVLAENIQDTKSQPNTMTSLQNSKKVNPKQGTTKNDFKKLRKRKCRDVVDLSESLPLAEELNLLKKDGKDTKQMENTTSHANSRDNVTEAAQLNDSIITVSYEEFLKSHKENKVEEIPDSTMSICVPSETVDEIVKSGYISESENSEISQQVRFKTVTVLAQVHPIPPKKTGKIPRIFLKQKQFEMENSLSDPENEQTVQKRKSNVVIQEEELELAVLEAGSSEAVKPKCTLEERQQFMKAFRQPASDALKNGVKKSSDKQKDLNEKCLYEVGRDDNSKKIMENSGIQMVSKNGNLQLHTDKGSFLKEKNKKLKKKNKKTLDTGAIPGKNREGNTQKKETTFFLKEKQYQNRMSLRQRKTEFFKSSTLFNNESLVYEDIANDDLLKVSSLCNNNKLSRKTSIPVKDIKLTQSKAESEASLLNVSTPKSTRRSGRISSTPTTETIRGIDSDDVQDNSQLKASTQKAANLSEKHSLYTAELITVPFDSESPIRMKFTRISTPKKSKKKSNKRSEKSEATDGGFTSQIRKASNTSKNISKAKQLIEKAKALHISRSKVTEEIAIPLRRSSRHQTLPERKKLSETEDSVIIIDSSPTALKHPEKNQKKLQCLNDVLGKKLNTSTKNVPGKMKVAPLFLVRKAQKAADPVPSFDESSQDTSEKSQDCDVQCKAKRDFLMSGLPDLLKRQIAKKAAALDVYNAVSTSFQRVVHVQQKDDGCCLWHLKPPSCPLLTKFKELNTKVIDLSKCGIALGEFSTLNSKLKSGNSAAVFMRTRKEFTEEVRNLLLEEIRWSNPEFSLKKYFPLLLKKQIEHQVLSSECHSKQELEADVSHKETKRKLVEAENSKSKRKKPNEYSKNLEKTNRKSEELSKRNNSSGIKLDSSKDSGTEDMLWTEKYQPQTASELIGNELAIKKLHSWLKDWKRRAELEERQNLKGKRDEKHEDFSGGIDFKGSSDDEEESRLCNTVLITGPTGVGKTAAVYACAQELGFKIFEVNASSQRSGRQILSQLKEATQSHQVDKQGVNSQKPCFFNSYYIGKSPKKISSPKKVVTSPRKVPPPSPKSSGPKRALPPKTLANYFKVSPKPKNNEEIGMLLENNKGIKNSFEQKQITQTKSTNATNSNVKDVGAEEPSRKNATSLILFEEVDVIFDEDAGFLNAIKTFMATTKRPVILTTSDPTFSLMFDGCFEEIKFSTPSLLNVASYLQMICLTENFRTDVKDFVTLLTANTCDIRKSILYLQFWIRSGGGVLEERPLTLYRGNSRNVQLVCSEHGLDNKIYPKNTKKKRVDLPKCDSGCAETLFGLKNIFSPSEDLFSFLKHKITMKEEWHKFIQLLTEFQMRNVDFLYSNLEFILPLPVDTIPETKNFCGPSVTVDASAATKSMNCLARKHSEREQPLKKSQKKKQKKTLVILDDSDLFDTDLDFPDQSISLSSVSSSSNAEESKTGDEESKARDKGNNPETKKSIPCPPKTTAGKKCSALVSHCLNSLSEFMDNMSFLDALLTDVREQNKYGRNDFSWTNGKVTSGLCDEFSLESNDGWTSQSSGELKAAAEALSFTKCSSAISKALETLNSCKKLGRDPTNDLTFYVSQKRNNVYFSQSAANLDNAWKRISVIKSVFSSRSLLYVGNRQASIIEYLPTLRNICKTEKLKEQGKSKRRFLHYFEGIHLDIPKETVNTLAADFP
Sequence of ATP-dependent 6-phosphofructokinase (Trypanosoma brucei brucei) (O15648 whole entry, looked up): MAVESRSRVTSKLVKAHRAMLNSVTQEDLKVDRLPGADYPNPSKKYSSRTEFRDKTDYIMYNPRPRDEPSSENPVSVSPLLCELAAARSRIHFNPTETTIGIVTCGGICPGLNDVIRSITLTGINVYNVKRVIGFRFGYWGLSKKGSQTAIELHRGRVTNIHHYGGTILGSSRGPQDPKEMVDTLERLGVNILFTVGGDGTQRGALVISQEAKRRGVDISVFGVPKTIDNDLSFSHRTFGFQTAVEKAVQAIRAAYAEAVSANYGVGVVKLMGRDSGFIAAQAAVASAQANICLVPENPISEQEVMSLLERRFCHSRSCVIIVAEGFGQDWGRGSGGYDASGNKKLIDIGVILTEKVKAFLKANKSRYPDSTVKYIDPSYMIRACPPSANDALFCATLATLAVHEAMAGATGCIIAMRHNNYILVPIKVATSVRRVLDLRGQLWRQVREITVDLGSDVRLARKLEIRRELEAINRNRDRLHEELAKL

For the molecule `COc1cc(CC(C)N)c(OC)cc1I` (centres undefined), the Potency result in experiment [1], in [2], in experiment [3] and in [5] was “inactive” throughout. Besides, the activation in experiment [4] was 0.562% (inactive). Further, the viability change in experiment [5] is -12.3%. The molecule was classed as inactive in [6] and in experiment [7].

As for `C[C@@H]1O[C@H](C[N+](C)(C)C)CS1`, the Potency entry in experiment [1], in experiment [2], in [3] and in experiment [5] was “inactive” throughout. Further, the activation in experiment [4] was 11.2% (inactive). For the same molecule, the viability change in experiment [5] came to 8.63%. For the same molecule, the result in [6] and in experiment [7] was inactive.

Consider `Oc1ccc2c3c1O[C@H]1c4oc5ccccc5c4C[C@@]4(O)C(C2)N(CC2CC2)CCC314` (some centres undefined), for which the Potency result in [1], in [2], in [3] and in experiment [5] was “inactive” throughout. For the same molecule, the activation in experiment [4] was 1.94% (inactive). In addition, in experiment [5], the viability change is -2.78%. Further, the outcome in [6] and in experiment [7] was inactive.

Regarding `N#C/C(=C/c1ccc(O)c(O)c1)C(N)=S`, the Potency in experiment [1] is 0.517 µM (active). Also, the Potency result in experiment [2] was “inactive”. In addition, in [5], the Potency result was “inactive” and the viability change came to 0.144%. Further, the outcome in experiment [6] was inactive.

Take `CC1(C(=O)O)C2CCC(O2)C1(C)C(=O)O` (centres undefined): the Potency result in experiment [1] and in [2] was “inactive” each time. Besides, in experiment [3], the Potency was 3.66 µM (active). The activation in [4] is 0.438% (inactive). Also, the result in [7] was inactive.

As to `Cc1c2ccncc2c(C)c2c1[nH]c1ccccc12`, the Potency entry in experiment [1], in [2] and in [3] was “inactive” in each case. Besides, the activation in experiment [4] was 28.2% (inactive). Besides, the result in experiment [6] and in experiment [7] was inactive.

Regarding `CC(N)Cc1c[nH]c2ccc(O)cc12` (centres undefined), the Potency result in [1], in experiment [3], in experiment [8] and in [5] was “inactive” in each case. The activation in experiment [4] was 1.38% (inactive). The viability change in experiment [5] was -2.01%. The molecule was classed as inactive in experiment [6] and in experiment [7].

Consider `NC(N)=NOCC[C@H](N)C(=O)O`, for which the Potency entry in [1], in experiment [2], in [3] and in experiment [5] was “inactive” in each case. Moreover, the activation in experiment [4] was -0.375% (inactive). The viability change in experiment [5] was 10.2%. The molecule was classed as inactive in experiment [6] and in [7].

Take `CC12NC(Cc3ccccc31)c1ccccc12` (centres undefined): the Potency result in [1], in [9], in experiment [3], in experiment [8] and in [5] was “inactive” each time. The viability change in experiment [5] was 6.2%. Moreover, the outcome in experiment [6] and in experiment [7] was inactive.

`C=CCN1CCC23c4c5ccc(O)c4O[C@H]2C(=O)CC[C@@]3(O)C1C5` (some centres undefined): the Potency result in [1], in experiment [9], in [3], in experiment [8] and in [5] was “inactive” each time. Also, in experiment [5], the viability change stood at 2.4%. Moreover, the result in experiment [6] and in [7] was inactive.

Regarding `COc1ccc2c(c1)C13CCCCC1C(C2)N(C)CC3` (centres undefined), the Potency result in [1], in experiment [2], in experiment [3] and in experiment [5] was “inactive” in each case. Further, the activation in experiment [4] was 1.06% (inactive). In addition, in experiment [5], the viability change was found to be 4.34%. The molecule was called inactive in experiment [6] and in experiment [7].

As for `NC(=O)COc1c(F)cc(SCCNS(=O)(=O)c2ccccc2)cc1F`, the Potency result in experiment [1], in experiment [2] and in experiment [3] was “inactive” throughout. For the same molecule, the activation in experiment [4] is 0% (inactive). The call in [6] and in experiment [7] was inactive.

On to `C=CCN(C1=NCCN1)c1c(Cl)cccc1Cl`, for which the Potency entry in [1], in experiment [9], in experiment [3], in experiment [8] and in experiment [5] was “inactive” throughout. In experiment [5], the viability change is -5.34%. Also, in experiment [6], the outcome was inactive.

Consider `COc1ccc2[nH]c3c(c2c1)CCNC3`, for which the Potency entry in experiment [1], in experiment [2] and in experiment [3] was “inactive” each time. Also, the activation in [4] is 1.56% (inactive). The outcome in experiment [6] and in experiment [7] was inactive.

As to `CCCCCCCCCCCCCC(=O)O[C@@H]1[C@@H](C)[C@@]2(O)[C@@H](C=C(CO)C[C@@]3(O)C(=O)C(C)=C[C@@H]23)C2C(C)(C)[C@@]21OC(C)=O` (some centres undefined), the Potency result in experiment [1], in experiment [2] and in experiment [5] was “inactive” throughout. In experiment [3], the Potency was 0.0041 µM (active). The activation in experiment [4] was 0.75% (inactive). In addition, the viability change in [5] is -19.6%. For the same molecule, the result in [7] was inactive.

In the case of `CCCN(CCC)[C@@H]1CCc2cccc(O)c2C1`, the Potency result in experiment [1], in [2], in experiment [3] and in experiment [5] was “inactive” in each case. Further, the activation in [4] was 0.5% (inactive). Also, in experiment [5], the viability change is -3.45%. Further, the molecule was called inactive in [6] and in [7].

In the case of `COc1ccc(CNC(=O)/C=C/c2ccc3[nH]cc(CCN(C)C)c3c2)cc1`, the Potency result in experiment [1], in experiment [3], in experiment [8] and in [5] was “inactive” each time. Also, the activation in experiment [4] is -0.312% (inactive). Also, in experiment [5], the viability change was -0.218%. For the same molecule, the call in experiment [6] and in experiment [7] was inactive.

Consider `NCC(O)c1cc(O)c(O)cc1F` (centres undefined), for which the Potency entry in experiment [1], in experiment [3] and in experiment [5] was “inactive” each time. In addition, in experiment [2], the Potency is 2.51 µM (active). The activation in [4] was 1.38% (inactive). Further, the viability change in experiment [5] is -0.467%. For the same molecule, the molecule was classed as inactive in experiment [6] and in experiment [7].

As for `CN1C2CCC1CC(OC(c1ccccc1)c1ccccc1N)C2` (centres undefined), the Potency result in experiment [1], in experiment [2], in [3] and in experiment [5] was “inactive” each time. In addition, the activation in experiment [4] is 1.44% (inactive). The viability change in [5] was -4.19%. Further, the call in experiment [6] and in [7] was inactive.

Consider `CCCN(CCC)C1CCc2cccc(O)c2C1` (centres undefined), for which the Potency entry in [1], in [2], in experiment [3] and in experiment [5] was “inactive” each time. In [4], the activation was 1.12% (inactive). Further, the viability change in [5] was found to be 4.06%. The result in [6] and in experiment [7] was inactive.

Regarding `C[N+](C)(C)CC#CCN1CCCC1=O`, the Potency entry in experiment [1], in [2], in experiment [3] and in experiment [5] was “inactive” each time. Further, the activation in [4] is 57.8% (active). Also, in experiment [5], the viability change was found to be 2.69%. The result in [6] and in [7] was inactive.

For the molecule `NCCc1ccc(S(=O)(=O)F)cc1`, the Potency entry in experiment [1], in [2], in experiment [3] and in experiment [5] was “inactive” each time. The activation in [4] is 1.25% (inactive). For the same molecule, in experiment [5], the viability change is -2.23%. In addition, the call in experiment [6] and in [7] was inactive.

For `CC(=O)c1c(O)c(C)c(O)c(Cc2c(O)c3c(c(C(=O)/C=C/c4ccccc4)c2O)OC(C)(C)C=C3)c1O`, the Potency result in experiment [1], in experiment [2] and in experiment [3] was “inactive” in each case. Besides, the activation in experiment [4] is 7.12% (inactive). Moreover, the molecule was classed as inactive in experiment [6] and in experiment [7].

On to `C[C@H](Cc1ccc2c(c1)OC(C(=O)O)(C(=O)O)O2)NC[C@H](O)c1cccc(Cl)c1`, for which the Potency result in experiment [1], in experiment [2], in [3] and in experiment [5] was “inactive” each time. Besides, the activation in experiment [4] is 0.625% (inactive). Also, the viability change in experiment [5] was found to be 0.983%. The molecule was called inactive in experiment [6] and in experiment [7].

On to `CC(N)[C@H](O)c1ccc(O)c(O)c1` (some centres undefined), for which the Potency result in [1], in experiment [2], in experiment [3] and in experiment [5] was “inactive” in each case. The activation in [4] is 1.12% (inactive). In addition, the viability change in experiment [5] was -3.08%. The call in [6] and in experiment [7] was inactive.

Turning to `CC(C)(C)c1o[nH]c(=O)c1CC(N)C(=O)O` (centres undefined), the Potency result in experiment [1], in experiment [2], in experiment [3] and in experiment [5] was “inactive” each time. The activation in experiment [4] was 0.625% (inactive). Further, the viability change in experiment [5] was determined as 8%. Also, the call in experiment [6] and in experiment [7] was inactive.

Take `CO[C@H]1CC=C2CCN3CCC4=C(CC(=O)OC4)[C@]23C1`: the Potency result in [1], in experiment [2], in experiment [3] and in [5] was “inactive” each time. Moreover, in experiment [5], the viability change was -2.68%. Further, the molecule was called inactive in experiment [6] and in experiment [7].
